Here are results for 37 compounds from the supplement of paper PMC9492666.

The test system of one assay is HCC1937. The assay is described as follows: relative cell viability, compound + erastin, vs DMSO (fraction of DMSO control); higher = less growth inhibition. The conditions noted are these: 72 h.
In another assay the test system is MDA-MB-231. The assay is described as above. The note with it: 72 h.

Molecules are shown by their SMILES. Structures can show the parent of a compound that is named as a salt.
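Further: viability read by CCK-8 kit in 96-well plates, part of a combination screen pairing lipid-metabolism-targeting compounds with erastin.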

Consider `CCC(CC)CC1(C(=O)Nc2ccccc2SC(=O)C(C)C)CCCCC1` [Dalcetrapib] + CCOc1ccccc1-n1c(C(C)N2CCN(C(=O)COc3ccc(Cl)cc3)CC2)nc2ccccc2c1=O [erastin], for which the relative cell viability stood at 0.737 in the assay with HCC1937 and 0.839 in the assay on MDA-MB-231.

Consider `CCC1=N[C@H]2C[C@@]3(C(=O)N(OC)c4ccccc43)[C@H]3CC1[C@@H]2CO3` [Humantenmine] + CCOc1ccccc1-n1c(C(C)N2CCN(C(=O)COc3ccc(Cl)cc3)CC2)nc2ccccc2c1=O [erastin], for which the relative cell viability with HCC1937 is 0.573; in the assay on MDA-MB-231 it was 0.63.

`COc1ccc(-c2coc3cc(O)cc(O)c3c2=O)cc1` [Biochanin A] + CCOc1ccccc1-n1c(C(C)N2CCN(C(=O)COc3ccc(Cl)cc3)CC2)nc2ccccc2c1=O [erastin]: the relative cell viability in the assay on HCC1937 amounted to 0.589; in the assay with MDA-MB-231, 0.559.

On to `O=C(O)CN(CC(=O)O)c1ccccc1OCCOc1ccccc1N(CC(=O)O)CC(=O)O` + CCOc1ccccc1-n1c(C(C)N2CCN(C(=O)COc3ccc(Cl)cc3)CC2)nc2ccccc2c1=O [erastin], for which the relative cell viability was found to be 0.597 in the assay with HCC1937 and 0.765 with MDA-MB-231.

Turning to `O=C(NC1CCN(CCCCC2(C(=O)NCC(F)(F)F)c3ccccc3-c3ccccc32)CC1)c1ccccc1-c1ccc(C(F)(F)F)cc1` [Lomitapide] + CCOc1ccccc1-n1c(C(C)N2CCN(C(=O)COc3ccc(Cl)cc3)CC2)nc2ccccc2c1=O [erastin], the relative cell viability in the assay on HCC1937 was 0.201; in the assay with MDA-MB-231, 0.436.

As to `CCCCCCCCCCOc1ccc(C(=O)Nc2cc(C(=O)NCCCC)ccc2SC)cc1` + CCOc1ccccc1-n1c(C(C)N2CCN(C(=O)COc3ccc(Cl)cc3)CC2)nc2ccccc2c1=O [erastin], the figures for the relative cell viability in the assay with HCC1937 and with MDA-MB-231 were 0.739 and 0.845, respectively.

Turning to `COc1ccc(-c2cc(=O)c3c(O)c(OC)c(OC)c(OC)c3o2)cc1OC` + CCOc1ccccc1-n1c(C(C)N2CCN(C(=O)COc3ccc(Cl)cc3)CC2)nc2ccccc2c1=O [erastin], the relative cell viability in the assay with HCC1937 was determined as 0.573; in the assay on MDA-MB-231 it was 0.784.

Take `CCCCCCCCCCCCCCOc1ccc(C(=O)OCC(=O)N(C)CC(=O)OCC)o1` [Olumacostat Glasaretil] + CCOc1ccccc1-n1c(C(C)N2CCN(C(=O)COc3ccc(Cl)cc3)CC2)nc2ccccc2c1=O [erastin]: the relative cell viability was determined as 0.549 with HCC1937 and 0.477 in the assay on MDA-MB-231.

Turning to `O=c1oc2ccccc2cc1O` [3-Hydroxycoumarin] + CCOc1ccccc1-n1c(C(C)N2CCN(C(=O)COc3ccc(Cl)cc3)CC2)nc2ccccc2c1=O [erastin], the relative cell viability in the assay on HCC1937 amounted to 0.61; in the assay on MDA-MB-231, 0.741.

On to `CC(C)=CCC[C@](C)(O)[C@H]1CC[C@]2(C)[C@@H]1[C@H](O)C[C@@H]1[C@@]3(C)CC[C@H](O)C(C)(C)[C@@H]3[C@@H](O)C[C@]12C` [(20S)-Protopanaxatriol] + CCOc1ccccc1-n1c(C(C)N2CCN(C(=O)COc3ccc(Cl)cc3)CC2)nc2ccccc2c1=O [erastin], for which the relative cell viability was 0.772 in the assay with HCC1937 and 0.397 with MDA-MB-231.

Consider `O=C(c1ccc(-c2nc3ccc(F)cc3o2)cc1)N1CCN(C(=O)C2(O)CC2)CC1` + CCOc1ccccc1-n1c(C(C)N2CCN(C(=O)COc3ccc(Cl)cc3)CC2)nc2ccccc2c1=O [erastin], for which the relative cell viability in the assay with HCC1937 was determined as 0.588; with MDA-MB-231, 0.823.

Regarding `C/C=C/c1cc(OC)c(OC)cc1OC` [alpha-Asarone] + CCOc1ccccc1-n1c(C(C)N2CCN(C(=O)COc3ccc(Cl)cc3)CC2)nc2ccccc2c1=O [erastin], the relative cell viability in the assay on HCC1937 was 0.594; in the assay on MDA-MB-231, 0.774.

On to `O=c1ccc2cc(O)c(O)cc2o1` [Esculetin] + CCOc1ccccc1-n1c(C(C)N2CCN(C(=O)COc3ccc(Cl)cc3)CC2)nc2ccccc2c1=O [erastin], for which the figures for the relative cell viability in the assay with HCC1937 and in the assay on MDA-MB-231 were 0.648 and 0.711, respectively.

Regarding `Cc1cccc(Nc2cc(Cl)nc(SCC(=O)O)n2)c1C` [Pirinixic Acid] + CCOc1ccccc1-n1c(C(C)N2CCN(C(=O)COc3ccc(Cl)cc3)CC2)nc2ccccc2c1=O [erastin], the relative cell viability with HCC1937 was 0.602; with MDA-MB-231, 0.74.

Take `Nn1nnc2ccccc21` [1-Aminobenzotriazole] + CCOc1ccccc1-n1c(C(C)N2CCN(C(=O)COc3ccc(Cl)cc3)CC2)nc2ccccc2c1=O [erastin]: the values for the relative cell viability with HCC1937 and in the assay with MDA-MB-231 were 0.76 and 0.73, respectively.

For the compound `CC(C)c1c(C(=O)Nc2ccccc2)c(-c2ccccc2)c(-c2ccc(F)cc2)n1CC[C@@H](O)C[C@@H](O)CC(=O)O` [Atorvastatin Calcium] + CCOc1ccccc1-n1c(C(C)N2CCN(C(=O)COc3ccc(Cl)cc3)CC2)nc2ccccc2c1=O [erastin], the figures for the relative cell viability in the assay with HCC1937 and with MDA-MB-231 were 0.357 and 0.337, respectively.

Turning to `COc1ccc(Nc2ccn(-c3ccccc3)n2)cc1` + CCOc1ccccc1-n1c(C(C)N2CCN(C(=O)COc3ccc(Cl)cc3)CC2)nc2ccccc2c1=O [erastin], the relative cell viability is 0.686 in the assay with HCC1937 and 0.902 with MDA-MB-231.

Turning to `CC[C@H](C)C(=O)O[C@H]1CCC=C2C=C[C@H](C)[C@H](CC[C@@H]3C[C@@H](O)CC(=O)O3)[C@H]21` [Mevastatin] + CCOc1ccccc1-n1c(C(C)N2CCN(C(=O)COc3ccc(Cl)cc3)CC2)nc2ccccc2c1=O [erastin], the relative cell viability with HCC1937 is 0.6; with MDA-MB-231, 0.434.

Turning to `CCCCC[C@H](O)CC(=O)CCc1ccc(O)c(OC)c1` [6-Gingerol] + CCOc1ccccc1-n1c(C(C)N2CCN(C(=O)COc3ccc(Cl)cc3)CC2)nc2ccccc2c1=O [erastin], the relative cell viability with HCC1937 is 0.444; with MDA-MB-231 it was 0.693.

In the case of `O=c1cc(-c2ccc(O)c(-c3c(O)cc(O)c4c(=O)cc(-c5ccc(O)cc5)oc34)c2)oc2cc(O)cc(O)c12` [Amentoflavone] + CCOc1ccccc1-n1c(C(C)N2CCN(C(=O)COc3ccc(Cl)cc3)CC2)nc2ccccc2c1=O [erastin], the relative cell viability in the assay on HCC1937 was 0.438; with MDA-MB-231, 0.715.

Turning to `Cc1nc(Nc2cnn(C3CCNCC3)c2)nc2c1N(C)C(=O)c1cc3ccccc3cc1N2C` + CCOc1ccccc1-n1c(C(C)N2CCN(C(=O)COc3ccc(Cl)cc3)CC2)nc2ccccc2c1=O [erastin], the relative cell viability with HCC1937 was found to be 0.215; in the assay with MDA-MB-231 it was 0.421.

On to `C[C@H](CCCC(C)(C)O)[C@H]1CC[C@H]2[C@@H]3CC=C4C[C@@H](O)CC[C@]4(C)[C@H]3CC[C@]12C` [25-Hydroxycholesterol] + CCOc1ccccc1-n1c(C(C)N2CCN(C(=O)COc3ccc(Cl)cc3)CC2)nc2ccccc2c1=O [erastin], for which the relative cell viability in the assay with HCC1937 is 0.745; with MDA-MB-231 it was 0.483.

For `CC1=C[C@]2(O)O[C@@]3(CC2=C(C)C)[C@@H](C)CC[C@@H]13` [Curcumenol] + CCOc1ccccc1-n1c(C(C)N2CCN(C(=O)COc3ccc(Cl)cc3)CC2)nc2ccccc2c1=O [erastin], the relative cell viability in the assay on HCC1937 was determined as 0.55; in the assay with MDA-MB-231, 0.639.

For `NC(N)=N/N=C/c1cccc(Cl)c1Cl` [Raphin1 acetate] + CCOc1ccccc1-n1c(C(C)N2CCN(C(=O)COc3ccc(Cl)cc3)CC2)nc2ccccc2c1=O [erastin], the values for the relative cell viability in the assay with HCC1937 and in the assay on MDA-MB-231 were 0.718 and 0.588, respectively.

Consider `O=C(CC(C(=O)O)c1c[nH]c2ccccc12)c1ccc(F)cc1F` (centres undefined) [Mitochonic acid 5] + CCOc1ccccc1-n1c(C(C)N2CCN(C(=O)COc3ccc(Cl)cc3)CC2)nc2ccccc2c1=O [erastin], for which the relative cell viability with HCC1937 came out at 0.931; in the assay on MDA-MB-231, 1.

On to `O=C(O)c1c[nH]c2cc(Cl)c(-c3ccc(C4(O)CCC4)cc3)cc12` + CCOc1ccccc1-n1c(C(C)N2CCN(C(=O)COc3ccc(Cl)cc3)CC2)nc2ccccc2c1=O [erastin], for which the relative cell viability in the assay with HCC1937 came to 0.599; in the assay on MDA-MB-231, 0.677.

Regarding `O=C(O)c1cc(F)c2nc(N3[C@@H]4CC[C@H]3C[C@@H](OCc3c(-c5ccccc5OC(F)(F)F)noc3C3CC3)C4)sc2c1` [Tropifexor] + CCOc1ccccc1-n1c(C(C)N2CCN(C(=O)COc3ccc(Cl)cc3)CC2)nc2ccccc2c1=O [erastin], the relative cell viability in the assay with HCC1937 turned out to be 0.658; in the assay with MDA-MB-231 it was 0.652.

With `Cc1c(C(=O)NN2CCOCC2)nn(-c2ccc(Cl)cc2Cl)c1-c1ccc(I)cc1` + CCOc1ccccc1-n1c(C(C)N2CCN(C(=O)COc3ccc(Cl)cc3)CC2)nc2ccccc2c1=O [erastin], the results for the relative cell viability in the assay with HCC1937 and with MDA-MB-231 were 0.1 and 0.325, respectively.

In the case of `COc1ccc2c(=O)c(-c3ccccc3)coc2c1` [7-Methoxyisoflavone] + CCOc1ccccc1-n1c(C(C)N2CCN(C(=O)COc3ccc(Cl)cc3)CC2)nc2ccccc2c1=O [erastin], the relative cell viability came out at 0.443 in the assay on HCC1937 and 0.68 with MDA-MB-231.

As for `O=C(CN1CCN(C(=O)c2ccco2)CC1)Nc1cc(C(F)(F)F)ccc1Cl` + CCOc1ccccc1-n1c(C(C)N2CCN(C(=O)COc3ccc(Cl)cc3)CC2)nc2ccccc2c1=O [erastin], the relative cell viability in the assay on HCC1937 was 0.638; with MDA-MB-231, 0.463.

In the case of `CN(C)CCOC(=O)COc1ccc(Cl)cc1` [Meclofenoxate hydrochloride] + CCOc1ccccc1-n1c(C(C)N2CCN(C(=O)COc3ccc(Cl)cc3)CC2)nc2ccccc2c1=O [erastin], the values for the relative cell viability in the assay on HCC1937 and with MDA-MB-231 were 0.693 and 0.81, respectively.

For the compound `CN1CCN(C(=O)C2C(C(=O)O)[C@H]3CC[C@@H]2O3)CC1` (some centres undefined) + CCOc1ccccc1-n1c(C(C)N2CCN(C(=O)COc3ccc(Cl)cc3)CC2)nc2ccccc2c1=O [erastin], the figures for the relative cell viability with HCC1937 and with MDA-MB-231 were 0.278 and 0.394, respectively.

As to `O=C1/C(=C/c2cccs2)CC/C1=C\c1cccs1` + CCOc1ccccc1-n1c(C(C)N2CCN(C(=O)COc3ccc(Cl)cc3)CC2)nc2ccccc2c1=O [erastin], the results for the relative cell viability in the assay on HCC1937 and in the assay with MDA-MB-231 were 0.514 and 0.658, respectively.

`CC(C)(Oc1ccc(C(=O)c2ccc(Cl)cc2)cc1)C(=O)O` [Choline Fenofibrate] + CCOc1ccccc1-n1c(C(C)N2CCN(C(=O)COc3ccc(Cl)cc3)CC2)nc2ccccc2c1=O [erastin]: the relative cell viability in the assay on HCC1937 came out at 0.848; with MDA-MB-231, 0.662.

As to `Nc1ccc(C(=O)O)c(O)c1` [Aminopar] + CCOc1ccccc1-n1c(C(C)N2CCN(C(=O)COc3ccc(Cl)cc3)CC2)nc2ccccc2c1=O [erastin], the figures for the relative cell viability in the assay with HCC1937 and in the assay on MDA-MB-231 were 0.773 and 0.664, respectively.

Turning to `O=C(Nc1ccc(C(O)(C(F)(F)F)C(F)(F)F)cc1)c1ccc(C(F)(F)F)cc1` + CCOc1ccccc1-n1c(C(C)N2CCN(C(=O)COc3ccc(Cl)cc3)CC2)nc2ccccc2c1=O [erastin], the values for the relative cell viability in the assay with HCC1937 and in the assay with MDA-MB-231 were 0.366 and 0.693, respectively.

With `C[C@@H](Nc1nc(N[C@H](C)C(F)(F)F)nc(-c2cccc(Cl)n2)n1)C(F)(F)F` [Vorasidenib] + CCOc1ccccc1-n1c(C(C)N2CCN(C(=O)COc3ccc(Cl)cc3)CC2)nc2ccccc2c1=O [erastin], the relative cell viability in the assay with HCC1937 is 0.607; with MDA-MB-231 it was 0.68.
